The term inhibition denotes the relative decrease from the control value, in per cent.

“And” between values parts separate entries of the source, which are not always exact repeats. Equal values may be shown once. Screen size: about 2,000 compounds; about 45 (2%) were called active. Shown is part of a subset that was picked to be rich in actives. A number with no mark means an inactive call.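 The calls were made as follows: active = inhibition above the screen-wide mean inhibition plus 3 SD (cut at about 44% in these data); inactive = the rest.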

In the assay the target is Perilipin-1 (Homo sapiens) + 1-acylglycerol-3-phosphate O-acyltransferase ABHD5 (Homo sapiens) (UniProt O60240+Q8WTS1). The assay can be described thus: ABHD5-PLIN1 interaction inhibitors, pilot screen, cell lysate, split luciferase complementation, luminescence, NIH validation set (AID 493027).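 Also: 0% = DMSO wells with the 100% control not disclosed.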 The note with it: split G. princeps luciferase complementation, 4 h, at 7.9 µM, active compounds read high.
Sequence of Perilipin-1 (Homo sapiens) + 1-acylglycerol-3-phosphate O-acyltransferase ABHD5 (Homo sapiens) (O60240 whole entry, looked up): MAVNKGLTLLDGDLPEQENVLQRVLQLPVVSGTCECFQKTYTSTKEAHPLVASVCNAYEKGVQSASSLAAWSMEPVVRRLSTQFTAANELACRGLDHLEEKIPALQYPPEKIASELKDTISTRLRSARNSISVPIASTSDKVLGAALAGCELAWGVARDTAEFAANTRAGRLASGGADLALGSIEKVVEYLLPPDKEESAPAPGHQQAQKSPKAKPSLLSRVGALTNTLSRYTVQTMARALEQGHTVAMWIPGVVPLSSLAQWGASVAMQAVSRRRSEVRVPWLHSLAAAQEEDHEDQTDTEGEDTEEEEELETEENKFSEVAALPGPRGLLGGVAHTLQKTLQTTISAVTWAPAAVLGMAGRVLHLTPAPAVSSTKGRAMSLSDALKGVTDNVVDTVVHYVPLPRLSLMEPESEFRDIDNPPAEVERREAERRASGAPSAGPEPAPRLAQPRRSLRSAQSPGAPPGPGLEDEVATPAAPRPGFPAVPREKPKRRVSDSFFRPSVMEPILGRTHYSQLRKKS
Sequence of Perilipin-1 (Homo sapiens) + 1-acylglycerol-3-phosphate O-acyltransferase ABHD5 (Homo sapiens) (Q8WTS1 whole entry, looked up): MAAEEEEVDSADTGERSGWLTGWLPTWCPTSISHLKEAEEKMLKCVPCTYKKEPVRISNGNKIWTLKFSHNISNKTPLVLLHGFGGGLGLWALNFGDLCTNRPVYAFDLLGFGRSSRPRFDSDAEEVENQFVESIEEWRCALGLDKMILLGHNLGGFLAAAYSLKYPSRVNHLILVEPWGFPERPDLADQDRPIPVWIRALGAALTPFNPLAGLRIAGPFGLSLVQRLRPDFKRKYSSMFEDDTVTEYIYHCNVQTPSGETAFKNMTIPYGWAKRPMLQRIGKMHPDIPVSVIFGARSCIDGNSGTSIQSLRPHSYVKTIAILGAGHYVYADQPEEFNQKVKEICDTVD
For `Cc1cc2c(C(C)C)c(O)c(O)c(C=O)c2c(O)c1-c1c(C)cc2c(C(C)C)c(O)c(O)c(C=O)c2c1O`, the inhibition is 50.9% (active).
The result for `Cc1ccc(/C=C2/C(=O)NC(=O)N(C)C2=O)cc1` reads -3.1%; that for `C#CCN(C)C(C)Cc1ccccc1` (stereo not given), -10.3%; that for `O=C1C(=O)c2ccccc2-c2ccccc21`, 29.2%.
To `NNC(=O)c1ccc(Cl)cc1` belongs 1.77%; to `CC(C)C[C@H]1C(=O)N2CCCC2[C@]2(O)O[C@](NC(=O)[C@@H]3C=C4c5cccc6[nH]cc(c56)CC4N(C)C3)(C(C)C)C(=O)N12` (stereo not given in full), 22.5%; to `O=c1[nH]c(=S)n(-c2ccccc2)c(O)c1/C=N/N1CCCCC1c1cccnc1` (stereo not given), -7.25%.
The result for `CC(C)NC(C)C(=O)c1ccc2ccccc2c1` (stereo not given) reads -0.73%; that for `O=c1c2ccccc2[se]n1-c1ccccc1`, 90.3% (active); that for `Cc1nc2ccccc2c(=O)n1-c1ccc(C(=O)O)cc1`, 5.87%.
`O=C1C=Cc2ccccc2C1=O`: the inhibition is 25.2%.
The result for `COP(=S)(OC)SCN1C(=O)c2ccccc2C1=O` reads 83.3% (active); that for `CCOC(=O)c1cncn1C(C)c1ccccc1` (stereo not given), 1.91%; that for `CC[C@@H]1C(=O)OC[C@@H]1Cc1cncn1C`, -9.03% and -8.34%.
The result for `CCn1c(O)c(C(=O)CC2NCCc3ccccc32)c(=O)n(CC)c1=S` (stereo not given) reads -1.08%.
Regarding `O=C1CCCC2=C1C(c1cccnc1)Nc1ccccc1N2` (stereo not given), the inhibition is -3.96%.
To `COc1cc(/C=C2\C(=O)NC(=O)N(c3ccccc3)C2=O)c([N+](=O)[O-])cc1OC` belongs 58.1% (active); to `Cc1c2ccncc2c(C)c2c1[nH]c1ccccc12`, -2.7%.
As for `CC12CN3CC(C)(CN(C1)C3c1cccs1)C2=O` (stereo not given), the inhibition was -10.9%.
The result for `C[N+]1(C)[C@@H]2CC(OC(=O)[C@H](CO)c3ccccc3)C[C@H]1[C@@H]1O[C@@H]12` (stereo not given in full) reads -5.12% and 3.91%; that for `Clc1ccc(C2NCCc3[nH]cnc32)cc1` (stereo not given), 1.77%; that for `CCOc1ccc(N2C(=O)NC(=O)/C(=C\c3cc(OC)c(OC)cc3[N+](=O)[O-])C2=O)cc1`, 63.9% (active).
The result for `Cc1ccc(-n2c(C)cc(/C=C3/C(=O)NC(=O)N(C)C3=O)c2C)cc1` reads 38.2%; that for `O=c1c2ccccc2nc(/C=C/c2ccc3c(c2)OCO3)n1-c1ccccc1`, 1.81%.
The result for `[N-]=[N+]=CC(=O)OC[C@H](N)C(=O)O` reads 0.75%.

The values are drawn from PubChem BioAssay AID493027 (The Scripps Research Institute Molecular Screening Center, 2011).
